Laboratory results published in PubChem BioAssay (NCATS).
Inconclusive results are not listed. Activity calls are given as the source filed them. Calls come from the whole dose curve; as a rule, active = well fitted curve in the direction sought with a large enough effect; inconclusive = small, poorly fitted or top-dose-only effect, or another doubt; inactive = no such curve, though single readings can be large; an effect the other way counts as inactive or inconclusive.

Experiments:
[1] = Cellular Toxicity (caspase-3) SHSY5Y (AID 657)
Procedure, shortened: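 SH-SY5Y human neuroblastoma cells, 1500/well, exposed to compound for 16 hours at 37 °C in complete medium. Caspase-3/7 activity read by Caspase-Glo luminescence after 1 hr at room temperature, normalized to DMSO and 10 uM staurosporine; AC50 from Hill fit.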

[2] = Cellular Toxicity (caspase-3) BJ (AID 658)
Procedure, shortened: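 Caspase-Glo 3/7 luminescence, read 1 hr after reagent at room temperature, in normal BJ fibroblasts exposed 16 hours at 37 °C. AC50 values from Hill-equation concentration-response, scaled between DMSO basal and 10 uM staurosporine as 100%.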

[3] = Cellular Toxicity (caspase-3) MRC-5 (AID 659)
Procedure, shortened: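 Luminescent Caspase-Glo 3/7 read-out (1 h, room temperature) after a 16 h, 37 °C compound exposure of MRC-5 lung fibroblasts at 1500 cells/well. Concentration-response AC50 from Hill equation; 0% DMSO, 100% 10 uM staurosporine.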

[4] = Cellular Toxicity (caspase-3) Mesangial (AID 660);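 note: cells exposed to compound for 16 h before the caspase read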
Procedure, shortened: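 Seed cells derived from normal human renal glomeruli, incubate 5 h, add compounds across concentrations and incubate 16 h at 37 °C. Caspase 3/7 activation is then quantified by luciferase light, with AC50 derived by Hill modeling.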

[5] = Cellular Toxicity (caspase-3) H-4-II-E (AID 663); details: Potency: caspase-3 activation;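 note: cells exposed to compound for 16 hr before readout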
Procedure, shortened: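 Caspase 3/7 activation measured by luminescent aminoluciferin substrate cleavage after 16 hr compound treatment of H-4-II-E cells in complete medium. Increase normalized between DMSO (basal) and 100 uM tamoxifen (100%); Hill-equation AC50 from concentration-response.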

[6] = Cellular Toxicity (caspase-3) Hek293 (AID 664);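 note: cells exposed to compound for 16 h at 37 °C before readout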
Procedure, shortened: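 qHTS, HEK293 (human embryonic kidney), 16 h cpd exposure in complete medium. Caspase-3/7 activation = luminescence increase; normalized to DMSO/100 uM tamoxifen; Hill-fit AC50.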

[7] = Cellular Toxicity (caspase-3) N2a (AID 665);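 note: compound exposure lasted 16 h at 37 °C before readout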
Procedure, shortened: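 Caspase-3/7 activation, measured as increased luminescence from aminoluciferin release, is quantified in mouse N2a cells exposed to compounds for 16 h. Values are normalized to DMSO and 10 uM staurosporine, with AC50 derived by Hill modelling.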

[8] = Cellular Toxicity (caspase-3) NIH 3T3 (AID 666)
Procedure, shortened: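 Cells were plated at 1000 per well and incubated 5 hr at 37°C, then compound was added for 16 hr. Caspase-Glo 3/7 reagent followed for 20 min at room temperature before luminescence was read.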

[9] = Cellular Toxicity (caspase-3) Renal Proximal Tubule (AID 667);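 note: cells exposed to compound for 16 hours at 37 °C before detection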
Procedure, shortened: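 Freshly isolated primary rat kidney proximal tubule cells, 1000/well, treated 16 hr at 37 °C, then Caspase-Glo 3/7 luminescence after 1 hr. Normalized to DMSO and 10 uM staurosporine; AC50 from Hill fit.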

[10] = Cell Viability - LYMP2-001 (AID 921); note: series mostly up to about 92 µM; nearly all actives have a fitted effect of over 70% in size
Procedure, shortened: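 Human lymphoblastoid LYMP2-001 cells, 2500 per well, in complete medium, treated 24 h at 37 C. Viability from cellular ATP by CellTiter-Glo luminescence; AC50 from Hill-equation fits of qHTS concentration-response.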

[11] = MultiTox-Fluor Cytotoxicity Assay - LYMP1-001 - Dead Cells (AID 946)
Procedure, shortened: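 AC50 from Hill fit of concentration-response; data normalized to DMSO (basal) and 15 uM tetraoctylammonium bromide (100%). LYMP1-001 lymphoblastoid cells, 2500/well, 16 hr compound at 37 C; dead-cell protease fluorescence, Ex/Em 485/520.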

[12] = Cell Viability - LYMP1-002 - Assay at 16 hr (AID 948)
Procedure, shortened: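 LYMP1-002 human lymphoblastoid cells, 2500/well, were treated with compounds for 16 hr at 37 C in complete medium. Viability was read as intracellular ATP by CellTiter-Glo luminescence, and AC50 was derived from a Hill fit to concentration-response data.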

[13] = MultiTox-Fluor Cytotoxicity Assay - LYMP1-002 - Live Cells (AID 955)
Procedure, shortened: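 Cells were seeded at 2500 per well and incubated 5 hr. Compounds were then added for 16 hr at 37 C, followed by MultiTox-Fluor reagent for 60 min at room temperature and fluorescence reading of viable-cell protease signal.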

[14] = MultiTox-Fluor Cytotoxicity Assay - LYMP1-003 - Dead Cells (AID 961); note: nearly all actives have a fitted effect of over 70% in size
Procedure, shortened: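 Human lymphoblastoid LYMP1-003 cells (2500/well) were treated with compounds for 16 hr at 37 C in complete medium. Dead-cell protease release was read by bis-AAF-R110 fluorescence (Ex/Em 485/520). AC50 came from Hill fits, normalized to DMSO and 15 uM tetraoctylammonium bromide.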

[15] = MultiTox-Fluor Cytotoxicity Assay - LYMP1-003 - Live Cells (AID 962);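 note: cytotoxic hits lower the live-cell protease signal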
Procedure, shortened: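 Acute cytotoxicity is scored as a drop in live-cell protease activity in human lymphoblastoid LYMP1-003 cells after 16 hr compound exposure at 37 C. AC50 values come from Hill-equation modelling of concentration-response data.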

[16] = Cell Viability - LYMP1-003 - Assay at 24 hr (AID 963)
Procedure, shortened: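 Cytotoxicity is scored as a concentration-dependent fall in ATP-linked luciferase signal in human lymphoblastoid LYMP1-003 cells treated 24 hr at 37 C in complete culture medium.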

[17] = Cell Viability - LYMP1-003 - Assay at 40 hr (AID 964); note: series mostly up to about 92 µM; nearly all actives have a fitted effect of over 60% in size
Procedure, shortened: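 Luminescent ATP signal (CellTiter-Glo) served as the viability read-out after 40 hr compound treatment of human lymphoblastoid LYMP1-003 cells at 37 C. Decreases in ATP were fitted with the Hill equation to give AC50.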

[18] = Cell Viability - LYMP2-005 (AID 967); note: series mostly up to about 92 µM
Procedure, shortened: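 Human lymphoblastoid LYMP2-005 cells, 2,500 per well in complete medium, rested 5 h at 37C then compound-treated 24 h at 37C. Intracellular ATP read by CellTiter-Glo luminescence after 30 min at room temperature; AC50 from Hill-equation fits of concentration-response data.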

[19] = Cell Viability - LYMP2-009 (AID 968); note: series mostly up to about 92 µM; nearly all actives have a fitted effect of over 55% in size
[20] = Cell Viability - LYMP2-011 (AID 969); note: nearly all actives have a fitted effect of over 60% in size
Procedure, shortened: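 In this qHTS cytotoxicity format, compounds are tested across concentrations on human lymphoblastoid cells in complete medium for 24 hours at 37 C. Viability is taken as cellular ATP measured by luciferase luminescence.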

Measured: Potency

C=CC(=C)CCC=C(C)C
inactive: [1] | [2] | [3] | [4] | [5] | [6] | [7] | [8] | [9] | [10] | [11] | [12] | [13] | [14] | [15] | [16] | [17] | [18] | [19] | [20]

O=C(O)c1ccccc1
inactive: [1] | [2] | [3] | [4] | [5] | [6] | [7] | [8] | [9] | [10] | [11] | [12] | [13] | [14] | [15] | [16] | [17] | [18] | [19] | [20]

CCCCCCCCCCCCCC(=O)O
inactive: [1] | [2] | [3] | [4] | [5] | [6] | [7] | [8] | [9] | [10] | [11] | [12] | [13] | [14] | [15] | [16] | [17] | [18] | [19] | [20]

COc1ccc(/C=C/c2cc(OC)cc(=O)o2)cc1
inactive: [1] | [2] | [3] | [4] | [5] | [6] | [7] | [8] | [9] | [10] | [11] | [12] | [13] | [14] | [15] | [16] | [17] | [18] | [19] | [20]

COc1cc(/C=C/c2ccccc2)oc(=O)c1
inactive: [1] | [2] | [3] | [4] | [5] | [6] | [7] | [8] | [9] | [10] | [11] | [12] | [13] | [14] | [15] | [16] | [17] | [18] | [19] | [20]

CCCCCCCCCCCC(=O)O
inactive: [1] | [2] | [3] | [4] | [5] | [6] | [7] | [8] | [9] | [10] | [11] | [12] | [13] | [14] | [15] | [16] | [17] | [18] | [19] | [20]
